The campaign covered roughly 300,000 compounds. About 37,000 (12%) were called active. This is one part of a sample in which actives are shown more often than they occur. Cut-off read from the data, not from the text of the source: active = max response mostly above about 13% (no sharp cut-off); inactive = mostly below about 14%.
Assay: Cycloheximide Counterscreen for Small Molecule Inhibitors of Shiga Toxin; note: read at 38.3 µM for the half of the compounds with a filed dose; 0% is about no effect
Details: cell reporter, cycloheximide protein synthesis inhibition counterscreen; active compounds read high

**Q.** Which max response does the source give for `O=c1o[nH]c(-c2ccccc2)c1N=Nc1c(F)cccc1Cl` here?
**A.** Its max response is 6.23% (inactive).

**Q.** For `COc1ccc(CCNC(=O)c2cc(-c3ccc4c(c3)OCO4)on2)cc1OC`, which max response is on record?
**A.** The max response was -2.19% (inactive).

**Q.** For `CC(=O)c1sc(N/N=C\c2ccc(C)cc2)nc1C`, which max response is on record?
**A.** The max response was 48.9% (active).

**Q.** Which max response does the source give for `Cc1ccc(-c2ccc(/C=C(\C#N)C(N)=S)o2)c([N+](=O)[O-])c1` here?
**A.** Its max response is 16% (active).

**Q.** For `NC(N)=Nc1nc2ccc(Br)cc2c(=O)[nH]1`, which max response is on record?
**A.** Its max response is 1.64% (inactive).

**Q.** Which max response does the source give for `COc1ccc(NC(=S)NCC2CCN(c3ccc(OC)cc3)C2)cc1` (configuration not stated) here?
**A.** The max response was 1.9% (inactive).

**Q.** With `CCC(CC)COC(=O)C1=C(C)NC(=O)NC1c1ccc([N+](=O)[O-])cc1` (configuration not stated) as the molecule, how does the max response read?
**A.** The max response was -4.34% (inactive).

**Q.** For `O=c1oc2ccccc2cc1-c1csc(Nc2ccc(O)cc2)n1`, which max response is on record?
**A.** Its max response is 46% (active).

**Q.** For `Cc1ccc(/C=N/NC(=S)Nc2cccc(S(=O)(=O)N(C)C)c2)o1`, which max response is on record?
**A.** Its max response is 11.3% (inactive).

**Q.** For `CCN(CC)CCCN=C(N)N`, which max response is on record?
**A.** The max response was -0.653% (inactive).

**Q.** With `Cc1cc(C)nc(N2CCN(c3ncnc4c3oc3ccccc34)CC2)n1` as the molecule, how does the max response read?
**A.** The max response was 10.4% (inactive).

**Q.** With `S=C(NNC(=S)NC1CC2CCC1C2)NC1CC2C=CC1C2` (configuration not stated) as the molecule, how does the max response read?
**A.** The max response was 4.61% (inactive).

**Q.** With `CC(C)C(=O)Nc1cccc(C(=O)Nc2ccc3c(c2)OCO3)c1` as the molecule, how does the max response read?
**A.** The max response was 58.7% (active).

**Q.** For `C[C@H](C(=O)CC(=O)OC(C)(C)C)[C@H](O)c1ccc(C(F)(F)F)cc1`, which max response is on record?
**A.** Its max response is 1.49% (inactive).

**Q.** With `CCC1Sc2ccc(S(=O)(=O)CCC(=O)NCc3cccs3)cc2NC1=O` (configuration not stated) as the molecule, how does the max response read?
**A.** The max response was 15.6% (inactive).

**Q.** For `O=C(CN1CCN(c2ncccn2)CC1)Nc1ccccc1C(F)(F)F`, which max response is on record?
**A.** Its max response is -6.89% (inactive).

**Q.** Which max response does the source give for `O=C(Cc1cccc2ccccc12)NCCC1=CCCCC1` here?
**A.** The max response was -2.35% (inactive).

**Q.** For `Cc1ccc(NC(=O)C(=O)NCc2ccco2)c(C)c1`, which max response is on record?
**A.** Its max response is 41.1% (active).

**Q.** Which max response does the source give for `COc1ccc(N(Cc2ccccc2)S(=O)(=O)c2cccc(C(=O)O)c2)cc1` here?
**A.** The max response was -3.66% (inactive).

**Q.** Which max response does the source give for `CCOC(=O)Cc1csc(NC(=O)CSc2ccc(Br)cc2)n1` here?
**A.** The max response was -1.14% (inactive).

**Q.** Which max response does the source give for `COc1ccc(C(=O)/C=C/c2ccc(OC3CSC3)cc2)cc1` here?
**A.** Its max response is -1.52% (inactive).

**Q.** Which max response does the source give for `CCN(CC)CCCNC(=O)c1cc(-c2cccc(Cl)c2)on1` here?
**A.** The max response was 0.892% (inactive).

**Q.** For `Cc1ccc(CNC(=O)C(=O)c2cn(CC(=O)N3CCCC3)c3ccccc23)cc1`, which max response is on record?
**A.** The max response was 20.3% (active).

**Q.** With `CCCCCCCCCOC1OC(CO)C(O)C(O)C1NC(C)=O` (configuration not stated) as the molecule, how does the max response read?
**A.** The max response was 2.49% (inactive).

**Q.** Which max response does the source give for `O=C(NC1CCCCC1)C1CCC(CNS(=O)(=O)c2ccccc2)CC1` (configuration not stated) here?
**A.** The max response was -1.26% (inactive).

**Q.** With `CC(NC(=O)COC(=O)c1ccc2c(c1)OCO2)c1ccccc1` (configuration not stated) as the molecule, how does the max response read?
**A.** Its max response is 7.94% (inactive).

**Q.** For `O=C(Cc1ccc(-c2ccccc2)cc1)NC(c1ccccc1)c1ccccc1`, which max response is on record?
**A.** Its max response is 1.24% (inactive).

— PubChem BioAssay AID2314 (National Center for Advancing Translational Sciences (NCATS), 2010)
